# In PubChem BioAssay AID488890 (Southern Research Specialized Biocontainment Screening …, 2010):
# Out of some 320,000 compounds screened, about 1,300 (0.41%) were called active. Inconclusive results (about 3%) are left out. No rule for the calls is given here. The list is a sample of the results. Measured potencies and affinities stand elsewhere.
# Test: growth inhibition of non-replicating M. tuberculosis (AID 488890);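 also: plate controls were DMSO cells for no effect and high antibiotic wells for full effect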
# Conditions: Mycobacterium tuberculosis non-replicating, at 25 µM, stronger effect = higher value
row,Structure (SMILES),inhibition [%]
1,O=C(Cn1ccc2cc(S(=O)(=O)N3CCCC3)ccc21)NCc1ccco1,21.9
2,CN1C(=O)N(C)c2ccc(Br)c3cccc1c23,6.26
3,CN1C(=O)N(C)c2cccc3cccc1c23,0.15
4,OCC1(Cc2ccccc2)CCN(Cc2cnc(-c3cccc4ccccc34)nc2)CC1,4.25
5,CCC(C)NC(=O)Cn1c(=O)sc2ccccc21 (stereo unspecified),1.3
6,Cc1ccc2cccc(OCC(=O)Nc3cccc(S(=O)(=O)N4CCCC4)c3)c2n1,4.51
7,O=C(CSc1nc2ccccc2nc1N1CCOCC1)Nc1ccccc1F,6.49
8,CCN(CC(=O)Nc1ccc(NC(C)=O)cc1)C(=O)c1cc(CN2C(=O)c3ccccc3C2=O)ccc1OC,-15
9,Cc1c(Cl)cccc1NC(=S)N(C)CCC#N,-8.13
10,COc1cccc(C(=O)C2CCCN(Cc3cccc(C)n3)C2)c1 (stereo unspecified),37.8
11,COc1ccc(C(=O)C2CCCN(Cc3ccccn3)C2)c(OC)c1 (stereo unspecified),21.8
12,COc1ccc(C(=O)C2CCCN(Cc3cccc(C)n3)C2)c(OC)c1 (stereo unspecified),19.9
13,COc1cccc(C(=O)C2CCCN(Cc3ccccn3)C2)c1 (stereo unspecified),23
14,CCOc1ccccc1N1CCN(C(=O)c2cc[n+]([O-])cc2)CC1,15.7
15,CC(=O)Nc1ccc(S(=O)(=O)NCCc2csc(C)n2)cc1,-0.23
16,Cc1ccccc1OCCCC(=O)NCc1ccco1,15.7
17,O=C(Nc1nc2ccccc2[nH]1)c1cc2ccccc2o1,34.8
18,C/C(=N\Nc1nc2ccccc2[nH]1)c1ccccn1,78.5
19,CCOc1ncccc1C(=O)OCc1ccc([N+](=O)[O-])cc1,57.5
20,CCn1c(N2CCN(C(=S)NC)CC2)nc2ccccc21,-6.07
21,CC(C1CC1)N(Cc1ccccc1)C(=S)Nc1cccc(C(F)(F)F)c1 (stereo unspecified),66.8
22,COc1ccc(C2=Nc3cc(C)ccc3OC2)cc1,23.2
23,Cc1ccc2c(c1)N=C(c1ccc(F)cc1)CO2,30.4
24,Cc1ccc2c(c1)N=C(c1ccc(Cl)cc1)CO2,29

row,Structure (SMILES),inhibition [%]
1,Clc1ccc(C2=Nc3cc(Cl)ccc3OC2)cc1,15.6
2,Cc1cc(=O)[nH]c(SCC(=O)N2CCC(Cc3ccccc3)CC2)n1,0.43
3,CCN(C(=O)c1cc2cc3ccc(C)cc3nc2o1)c1ccc(OC)cc1,75.9
4,CS(=O)(=O)N1CCC(C(=O)N2CCN(c3ccc(F)cc3)CC2)CC1,-0.02
5,O=C(NCC(=O)N1CCc2ccccc2C1)c1ccc(Cl)cc1Cl,7.88
6,O=C(c1cc([N+](=O)[O-])ccc1Cl)N1CCc2ccccc21,43
7,O=C(c1cc([N+](=O)[O-])ccc1N1CCCCC1)N1CCc2ccccc21,21
8,C/C(CC(=O)Nc1ccc(Cl)cc1Cl)=N\NC(=O)c1ccco1,62.2
9,Cc1c2ccccc2nc2c(F)c(N(C)C)c(F)c(F)c12,67.8
10,Cc1c2ccccc2nc2c(F)c(NC(C)C)c(F)c(F)c12,25.6
11,CCCn1c(NC(=O)c2cccc(S(=O)(=O)N3CCCC3)c2)nc2ccccc21,12.3
12,Cc1[nH]n(S(=O)(=O)c2ccccc2)c(=O)c1N=Nc1cccc(Cl)c1,70.6
13,Cc1[nH][nH]c(=O)c1N=Nc1ccccc1Cl,2.18
14,C#CCOCCOCCOCCNc1nc(N2CCN(C(=O)[C@H](CCC(=O)O)n3cc([C@@H](N)[C@H](C)CC)nn3)CC2)nc(N2CCN(C(=O)[C@H](CCCCN)n3cc([C@@H](N)CC(N)=O)nn3)CC2)n1,-0.95
15,CCOC(=O)Cn1c(=O)cc(C)c2cccc(C)c21,78.8
16,Cc1cccc2c(=O)c(Br)c(C)n(Cc3ccccc3)c12,-19.5
17,CC(NC(=S)NC(=O)c1ccccc1)c1ccccc1 (stereo unspecified),38.7
18,COc1ccc(OC)c(C2Nc3ccccc3NC3=C2C(=O)CC(C)(C)C3)c1 (stereo unspecified),3.61
19,Cc1ccc(C)c(NC(=O)CN(C)C(=O)C2=NNC(=O)CC2)c1,10.7
20,CC(C)(C)NC(=O)COC(=O)c1cc(Cl)ccc1[N+](=O)[O-],70.2
21,NS(=O)(=O)c1ccc(NC(=O)COC(=O)c2cc(Cl)ccc2[N+](=O)[O-])cc1,16.2
22,O=C(C1=C(O)C(=O)N(CCCn2ccnc2)C1c1ccc(F)cc1)c1ccco1 (stereo unspecified),1.68
23,CC(C)(C)NS(=O)(=O)c1ccc(NC(=O)C2CC(=O)N(CCc3ccc(F)cc3)C2)cc1 (stereo unspecified),6.94
24,COc1ccc(CCN2CC(C(=O)NCC3(O)CCCCC3)CCC2=O)cc1 (stereo unspecified),-4.96

row,Structure (SMILES),inhibition [%]
1,Cc1cc(Nc2ccccc2)nc(NCc2ccccc2)n1,69.7
2,Cc1cc(OC2CCCCC2)nc(NCc2ccccc2)n1,29.8
3,Cc1cc(N2CCN(c3ccccc3)CC2)nc(NCc2ccccc2)n1,36.7
4,Cc1cc(N2CCOCC2)nc(NCc2ccccc2)n1,15.7
5,Cc1ccc(SCCC(=O)OCC(=O)Nc2ccc(C(N)=O)cc2)cc1,-4.28
6,COc1cc(S(=O)(=O)Nc2ccncc2)ccc1F,-1.45
7,COc1cccc(Nc2nc3cc(OC)ccc3cc2C#N)c1,2.07
8,O=C(Nc1nn[nH]n1)c1cc(-c2ccc(Cl)c(Cl)c2Cl)nc2ccccc12,28.1
9,Cc1cc2[nH]c(=O)c(=O)[nH]c2cc1S(=O)(=O)N(C)C1CCCCC1,13.6
10,O=C(O)CN1C(=O)CSC1=S,-1.21
11,CC(C)OC(=O)CCCN1C(=O)c2ccc(N)cc2C1=O,-10.2
12,COC(=O)C1=C(C)NC(C)=C(C(=O)OC)C1C(=O)OC1CCCCC1=O (stereo unspecified),-9.56
13,CCOC(=O)C1CCN(CC(=O)Nc2c(C(=O)OC)[nH]c3cccc(C)c23)CC1,2.06
14,CCOC(=O)N1c2ccccc2Sc2ccccc21,11.9
15,CC(=O)NCC(=O)OCC(=O)N1c2ccccc2Sc2ccccc21,15.6
16,COc1cccc(CN(C)C(=O)Cc2c[nH]c3ccccc23)c1OC,5.31
17,CCOC(=O)C1=C(COC(=O)c2ccc(C)s2)NC(=O)NC1C (stereo unspecified),11.3
18,CCS(=O)(=O)N1N=C(c2cccc(NS(C)(=O)=O)c2)CC1c1ccccc1 (stereo unspecified),36.4
19,Cc1nn(-c2nc3ccccc3s2)c(N)c1-c1ccc(Cl)cc1,-4.69
20,Cc1nn(-c2nc3ccccc3[nH]2)c(=O)c2ccccc12,34
21,CCC(=O)c1ccc(OCC(=O)OCC(=O)c2cc(C)n(CC3CCCO3)c2C)cc1 (stereo unspecified),70.2
22,Cc1cc(C(=O)COC(=O)COc2ccc(C#N)cc2)c(C)n1C1CC1,47
23,CC(C)c1ccc(NC(=O)C2CCCN2S(=O)(=O)c2ccccc2F)cc1 (stereo unspecified),-6.6
